According to PubChem BioAssay:
The source made the active and inactive calls.

Columns and labels:
Albumin (Bos taurus) = Albumin (Bos taurus) (UniProt P02769); test: compounds binding labelled BSA control protein – biochemical, small-molecule microarray, Alexa647 label, 635/667 nm fluorescence, artefact control for SMM control protein annotation, profiling panel (AID 1118); details: BSA-A647 binding, fluorescence 635 nm, higher = more signal;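 note: score merges 667 nm emission intensity and signal-to-noise per printed compound spot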
[1] = probe aXIP binding to arrayed compounds – biochemical, NeuroSMM set, 635/667 nm fluorescence, primary screen (AID 1119); details: small-molecule microarray, higher = more signal, called active from +8 up or from −8 down;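 note: probe is the protein aXip251-270 applied at 1 µg/mL to compound-printed slides; binding of probe to printed compounds measured as 667 nm fluorescence plus signal to noise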
[2] = probe aNOTCH3 binding on compound microarray – biochemical, small-molecule microarray, 635/667 nm fluorescence, primary screen (AID 1120); details: higher = more signal;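 note: probe is a biotin-tagged antibody raised against NOTCH3 rather than NOTCH3 protein; score merges spot fluorescence near 667 nm with spot signal to noise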
[3] = probe aNOTCH2 binding on compound microarray – biochemical, small-molecule microarray, 635/667 nm fluorescence, primary screen (AID 1121); details: higher = more signal;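 note: score merges feature fluorescence read at 667 nm with its signal to noise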
[4] = biological target: Carbonic anhydrase 2 (Homo sapiens) (UniProt P00918); test: compounds binding carbonic anhydrase 2 – biochemical, small-molecule microarray, Alexa647-labelled CAII, profiling panel (AID 1122); details: CAII-A647 binding fluorescence, higher = more signal
[5] = COS7 lysate on small-molecule microarray, probe aHis, 635 nm (AID 1123); details: COS7 cell lysate, fluorescence, higher = more signal;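 note: z-score combines 667nm fluorescence intensity with signal-to-noise per printed compound spot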
[6] = probe aLAP1 signal on lysate-treated microarray – cell lysate, small-molecule microarray, COS7 lysate, primary screen (AID 1124); details: probe aLAP1, fluorescence, higher = more signal;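 note: lysate comes from COS7 cells expressing LAP1 and is applied at 0.3 µg/mL; score merges spot fluorescence near 667 nm with signal-to-noise over triplicate slides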
Sam68 (KHDRBS1) = test: compounds binding KHDRBS1 protein – biochemical, small-molecule microarray, 635 nm fluorescence, primary screen (AID 1125); details: higher = more signal;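 note: score merges 667 nm channel intensity with signal to noise over triplicate slides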
[7] = system: Chordin-like protein 2 (CHRDL2); test: compounds binding chordin-like 2 – biochemical, small-molecule microarray, 635 nm fluorescence, primary screen (AID 1126); details: fluorescence 635 nm, higher = more signal;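 note: printed compound slides probed with Chrdl2 protein at 4 µg/mL for 1 h at 4 C; score merges 667 nm emission intensity with signal to noise over three replicate slides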
[8] = biological target: Concanavalin-A (Canavalia ensiformis) (UniProt P02866); test: compounds binding concanavalin A lectin – biochemical, small-molecule microarray, Alexa647 label, 635 nm, artefact control for SMM control protein annotation, primary screen (AID 1127); details: ConA-A647 binding fluorescence, higher = more signal;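 note: z combines 667 nm emission intensity with signal-to-noise across three replicate slides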
Concanavalin-A (Canavalia ensiformis), sequence (P02866 whole entry, looked up): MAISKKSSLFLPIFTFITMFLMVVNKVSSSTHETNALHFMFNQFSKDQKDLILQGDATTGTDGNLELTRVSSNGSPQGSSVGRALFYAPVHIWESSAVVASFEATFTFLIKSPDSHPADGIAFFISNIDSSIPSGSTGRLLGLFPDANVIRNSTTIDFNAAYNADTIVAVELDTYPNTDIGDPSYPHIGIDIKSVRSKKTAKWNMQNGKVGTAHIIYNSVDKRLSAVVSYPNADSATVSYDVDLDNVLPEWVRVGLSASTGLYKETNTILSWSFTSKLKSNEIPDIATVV

Albumin (Bos taurus), sequence (P02769 whole entry, looked up): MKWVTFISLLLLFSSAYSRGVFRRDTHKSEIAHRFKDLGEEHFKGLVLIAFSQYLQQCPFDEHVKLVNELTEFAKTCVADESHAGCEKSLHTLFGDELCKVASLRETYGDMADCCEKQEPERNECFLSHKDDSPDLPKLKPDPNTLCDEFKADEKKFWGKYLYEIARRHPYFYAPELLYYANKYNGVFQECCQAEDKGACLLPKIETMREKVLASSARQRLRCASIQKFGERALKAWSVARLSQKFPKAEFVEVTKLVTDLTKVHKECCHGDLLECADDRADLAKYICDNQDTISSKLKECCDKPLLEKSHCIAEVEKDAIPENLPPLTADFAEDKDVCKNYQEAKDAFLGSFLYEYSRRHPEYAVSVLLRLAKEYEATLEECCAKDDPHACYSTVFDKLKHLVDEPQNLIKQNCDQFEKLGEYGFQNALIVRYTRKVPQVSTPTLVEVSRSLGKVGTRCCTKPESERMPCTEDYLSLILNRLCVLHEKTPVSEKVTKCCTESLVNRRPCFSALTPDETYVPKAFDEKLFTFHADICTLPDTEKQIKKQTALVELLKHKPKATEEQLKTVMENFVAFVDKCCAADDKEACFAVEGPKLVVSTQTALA

Row | Compound | composite z-score (Albumin (Bos taurus)) | composite Z-score [1] | composite z-score [2] | composite z-score [3] | composite z-score [4] | composite z-score [5] | composite z-score [6] | composite z-score (Sam68 (KHDRBS1)) | composite z-score [7] | composite z-score [8]
1 | C#CCCCON=C1C[C@@H](O)[C@@H](O)[C@@H]2[C@@H]3C(=O)N(C(C)(C)C)C(=O)[C@@H]3CC[C@H]12 | 0.725 | -0.483 (inactive) | 0.0306 | -0.0272 | -0.466 | 0.126 | 0.0192 | -0.454 | 0.557 | -0.482
2 | O=C1[C@H]2[C@H]3[C@H](O)[C@H](O)CC(=NOCc4ccccc4)[C@@H]3CC[C@H]2C(=O)N1C[C@@H]1CCCO1 | 0.0904 | -0.207 (inactive) | -0.187 | -0.0621 | -0.026 | 0.369 | 0.279 | -0.361 | 0.332 | 0.603
3 | COc1cccc([C@H]2Oc3ccc(OC)cc3C(=NOC[C@@H](O)[C@H]3O[C@@H]4OC(C)(C)O[C@@H]4[C@H]3O)[C@@H]2O)c1 | 0.891 | -0.563 (inactive) | 0.0831 | -0.139 | -0.149 | 0.48 | 0.248 | 0.706 | 0.461 | 0.532
4 | C#CCCCON=C1[C@H]2CCn3c(=O)n(-c4ccccc4)c(=O)n3[C@H]2[C@H](O)[C@@H]2O[C@H]12 | 0.37 | -0.377 (inactive) | -0.0601 | -0.142 | -0.181 | -0.169 | -0.0252 | 0.131 | 0.609 | 0.184
5 | COC(=O)[C@H](C)NC(=O)CCC1CC(OC(=O)NCc2cccc3ccccc23)CC2(CCCC(COC(=O)NCC(c3ccccc3)c3ccccc3)O2)O1 (stereo not given in full) | 0.576 | -0.171 (inactive) | 0.0242 | -0.0895 | 0.553 | 1.27 | 0.433 | 1.32 | -0.087 | 0.423
6 | CC(C)CON=C1[C@H]2CCn3c(=O)n(Cc4cc5c(cc4Cl)OCO5)c(=O)n3[C@H]2[C@H](O)[C@@H]2O[C@H]12 | -0.0261 | 0.242 (inactive) | -0.0328 | -0.0718 | 0.0904 | -0.182 | -0.177 | 0.344 | 0.529 | 0.702
7 | COC(=O)CC=C[C@@H](C)[C@@H](C=NOCC[C@@H]1C=C[C@H](OC(C)=O)[C@@H](COC(C)=O)O1)NS(=O)(=O)c1ccc(C)cc1 | -0.361 | 0.366 (inactive) | 0.132 | -0.0938 | -0.297 | -0.309 | 0.195 | 0.854 | 0.687 | -2.79
8 | C#CCCCON=C1C[C@@H](O)[C@@H](O)[C@@H]2[C@@H]3C(=O)N(C(C)(C)C)C(=O)[C@@H]3CC[C@@H]12 | 0.0601 | -0.0448 (inactive) | 0.0137 | -0.123 | -0.219 | 0.496 | 0.485 | -0.161 | 0.888 | -0.616
9 | CO[C@@H]1COC(=O)CC=C[C@H](C)[C@H](OC)COC(=O)[C@H](C)NC(=O)CC=C[C@H]1C | -0.837 | 1.11 (inactive) | -0.0043 | -0.118 | -0.481 | -0.448 | -0.134 | 0.786 | 0.896 | -1.76
10 | CCOC(=O)[C@H](Cc1ccccc1)NC(=O)CCC1CC(OC(=O)NCCc2ccc(F)cc2)CC2(CCCC(COC(=O)NCC3CCCCC3)O2)O1 (stereo not given in full) | 0.505 | -0.539 (inactive) | 0.18 | -0.0294 | 0.192 | 0.822 | 0.236 | 1.3 | 0.74 | 1.07
11 | O=C1[C@H]2[C@H]3[C@H](O)[C@H](O)CC(=NOCc4ccccc4)[C@@H]3CC[C@H]2C(=O)N1c1ccc(F)cc1F | 0.137 | -0.155 (inactive) | 0.0303 | -0.157 | 0.243 | 0.0305 | -0.294 | -0.806 | 0.0594 | 0.175
12 | COC(=O)[C@H](C)NC(=O)CCC1CC(OC(=O)NCCc2ccc(F)cc2)CC2(CCCC(COC(=O)NCc3cccc(C(F)(F)F)c3)O2)O1 (stereo not given in full) | 0.0516 | 0.116 (inactive) | 0.133 | -0.0652 | 0.193 | 0.702 | -0.363 | 0.267 | 0.208 | 0.401
13 | COC(=O)[C@H](C)NC(=O)CCC1CC(OC(=O)NCc2ccc3c(c2)OCO3)CC2(CCCC(COC(=O)NCc3cccc(C(F)(F)F)c3)O2)O1 (stereo not given in full) | 0.133 | 0.298 (inactive) | -0.0014 | -0.133 | 0.424 | 1.08 | 0.234 | 1.02 | 0.301 | 0.746
14 | CC(CCN1CCCc2nc(C)c(C)cc21)=NO[C@@H](C)c1cc(-c2c(C)cc(C)cc2C)no1 | 0.177 | 0.121 (inactive) | 0.0789 | -0.0668 | 0.0276 | 0.517 | 0.138 | 1.04 | 0.9 | 0.778
15 | COc1ccc(O[C@H]2C=C[C@@H](c3ccccc3)O[C@@H]2COC(=O)CCC(C)=NOC[C@@H](O)[C@H]2O[C@@H]3OC(C)(C)O[C@@H]3[C@H]2O)cc1 | -0.0217 | -0.212 (inactive) | -0.0284 | -0.101 | 0.325 | 0.337 | -0.123 | 1.01 | 0.728 | 0.249
16 | Cc1cc2c(nc1C)CCCN2CC(O)CN1CCCc2nc(C)c(C)cc21 | -0.293 | 2.34 (inactive) | 0.308 | 0.054 | 0.798 | 1.21 | 0.446 | 0.651 | 0.633 | 0.879
17 | CC(C)(C)N1C(=O)[C@H]2[C@H]3[C@H](O)[C@H](O)CC(=O)[C@@H]3CC[C@H]2C1=O | 0.061 | 0.302 (inactive) | -0.0918 | 0.0811 | 0.113 | 0.113 | 0.102 | 0.0236 | 0.265 | 0.395
18 | CCOC(=O)[C@H](Cc1ccccc1)NC(=O)CCC1CC(OC(=O)NCc2ccc3c(c2)OCO3)CC2(CCCC(COC(=O)NCCc3ccccc3OC)O2)O1 (stereo not given in full) | 0.485 | -0.344 (inactive) | 0.0225 | -0.184 | 0.253 | 1.05 | -0.0407 | 1.29 | 1.06 | 1.1
19 | CCOC(=O)[C@H](Cc1ccccc1)NC(=O)CCC1CC(OC(=O)NCCc2ccc(F)cc2)CC2(CCCC(COC(=O)NCc3ccccc3)O2)O1 (stereo not given in full) | 0.0213 | 0.42 (inactive) | -0.0711 | -0.124 | 0.108 | 0.244 | -0.106 | 1.2 | 0.468 | 0.477
20 | CCc1cc2c(nc1CC)CCN(CCC(C)=NO[C@@H](C)c1cn([C@H](CO)Cc3ccccc3)nn1)C2 | -0.0957 | 0.117 (inactive) | -0.0072 | -0.0956 | 0.317 | -0.0909 | 0.12 | -0.0161 | 0.231 | 0.0209
21 | CC(C)CON=C1C[C@@H](O)[C@@H](O)[C@@H]2[C@@H]3C(=O)N(c4cccc(Oc5ccccc5)c4)C(=O)[C@@H]3CC[C@@H]12 | 0.621 | 0.0388 (inactive) | -0.0377 | -0.121 | 0.418 | 1.04 | 0.118 | 1.17 | 0.232 | 1.13
22 | COc1ccc(COC(=O)NN=C2C[C@@H](O)[C@@H](O)[C@@H]3[C@@H]4C(=O)N(c5cccc(Oc6ccccc6)c5)C(=O)[C@@H]4CC[C@@H]23)cc1 | 0.267 | 0.807 (inactive) | 0.123 | -0.149 | 0.0806 | 0.303 | -0.116 | -0.456 | -0.424 | -0.337
23 | CCOC(=O)[C@H](CC(C)C)NC(=O)CCC1CC(OC(=O)NCc2cccc3ccccc23)CC2(CCCC(COC(=O)NCc3cccc(C(F)(F)F)c3)O2)O1 (stereo not given in full) | -0.105 | 0.041 (inactive) | -0.0113 | -0.146 | -0.0249 | 0.0261 | 0.127 | 0.046 | 0.964 | 0.139
24 | CCOC(=O)[C@H](CC(C)C)NC(=O)CCC1CC(OC(=O)NCc2cccc3ccccc23)CC2(CCCC(COC(=O)NCCc3ccc(Cl)cc3)O2)O1 (stereo not given in full) | 0.332 | -0.536 (inactive) | 0.0203 | -0.164 | 0.151 | 0.416 | -0.175 | 0.456 | 0.439 | 0.0711
25 | CC(C)=NOC[C@@H](C)[C@H](OCc1ccccc1)C(C)C | -0.0998 | 0.317 (inactive) | -0.165 | -0.206 | -0.389 | -0.616 | -0.228 | -1.61 | 0.0109 | -0.0651
26 | Cc1ccc(S(=O)(=O)OC[C@H]2CN3[C@H](c4ccc(Br)cc4)[C@@H](C)CC[C@H]3C(=O)O2)cc1 | 0.122 | -0.446 (inactive) | -0.0918 | -0.147 | 0.366 | 0.393 | 0.0759 | 0.893 | 0.0388 | 0.818
27 | CC(C)=CCCC(C)=CCON=C1C[C@@H](O)[C@@H](O)[C@@H]2[C@@H]3C(=O)N(Cc4ccccc4)C(=O)[C@@H]3CC[C@H]12 | 0.188 | 0.4 (inactive) | 0.0493 | -0.175 | 0.754 | 1.26 | 0.146 | 1.29 | 0.955 | 0.541
28 | O=c1n(Cc2cc3c(cc2Cl)OCO3)c(=O)n2n1CC[C@@H]1C(=NOC[C@@H](O)COCc3ccco3)[C@H]3O[C@H]3[C@@H](O)[C@@H]12 | -0.0922 | -0.263 (inactive) | -0.0841 | -0.0974 | 0.351 | -0.0175 | 0.0735 | 0.175 | 0.57 | 0.392
29 | CC(CCN1CCCCc2nc(C)c(C)cc21)=NOC[C@@H](C)[C@H](OCc1ccccc1)C(C)C | -0.303 | -0.461 (inactive) | -0.427 | -0.298 | -0.497 | -0.31 | -0.899 | -0.758 | -1.78 | -1.88
30 | COc1ccc(O[C@H]2C=C[C@@H](c3ccccc3)O[C@@H]2CON=C2[C@H]3CCn4c(=O)n(-c5ccccc5)c(=O)n4[C@H]3[C@H](O)[C@@H]3O[C@H]23)cc1 | 0.67 | 0.125 (inactive) | -0.0282 | -0.132 | 0.405 | 0.455 | 0.244 | 1.18 | 0.276 | 0.817
